{"source": "PubChem BioAssay (NCATS)", "note": "Several values for one entry are separate records, joined by “and”; a condition that tells them apart may be missing. Equal entries are not always repeated. Inconclusive results are not listed. A number with no mark means an inactive call. Calls follow the shape of the dose curve; as a rule, active = well fitted activation curve with a large enough effect; inconclusive = small, poorly fitted or top-dose-only effect; inactive = no such curve, though single readings can be large or run the other way."}
{"target": "Cellular tumor antigen p53 (Homo sapiens) (UniProt P04637)", "sequence (P04637 whole entry, looked up)": "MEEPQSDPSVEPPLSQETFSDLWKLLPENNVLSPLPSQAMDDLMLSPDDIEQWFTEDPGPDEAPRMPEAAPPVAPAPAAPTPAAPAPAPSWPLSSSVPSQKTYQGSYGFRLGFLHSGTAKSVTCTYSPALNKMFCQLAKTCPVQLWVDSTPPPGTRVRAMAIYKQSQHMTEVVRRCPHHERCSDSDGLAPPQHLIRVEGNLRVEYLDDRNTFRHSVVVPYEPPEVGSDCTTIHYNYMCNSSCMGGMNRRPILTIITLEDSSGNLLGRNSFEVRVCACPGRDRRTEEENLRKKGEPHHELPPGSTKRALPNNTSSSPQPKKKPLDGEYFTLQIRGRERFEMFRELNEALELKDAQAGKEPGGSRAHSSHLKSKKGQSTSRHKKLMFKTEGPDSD", "test": "Primary qHTS for small molecule compounds that upregulate eGFP-tagged delta133p53alpha (in N-terminal) cells. (AID 2060322);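 also: cells pre-induced with doxycycline then dosed without doxycycline; series mostly up to about 56 µM; 0% = DMSO vehicle and 100% = reference activator; nearly all actives have a fitted effect of over 75% in size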", "conditions": "NCI-H358 eGFP-delta133p53alpha fluorescence, 24 h; activation: active compounds read high", "in_short": "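NCI-H358 cells pre-induced 24 h with 10 ng/ml doxycycline for eGFP-delta133p53alpha, plated dox-free and exposed 24 h at 37C to titrated compounds. Fixed, Hoechst-stained; gated GFP peak intensity by laser scanning cytometry, normalized to DMSO (0%) and 57.5 uM 5-azacytidine (100%).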"}
{"smiles": "C[C@]12CC[C@@H]3c4ccc(OC(=O)c5ccccc5)cc4CC[C@H]3[C@@H]1CC[C@@H]2O", "activation": "14.3%"}
{"smiles": "C[C@@H]1C(=O)O[C@H]2CC34[C@H]5C[C@@H](C(C)(C)C)C36[C@@H](OC(=O)[C@@H]6O)OC4(C(=O)O5)[C@]21O", "note": "(some centres not stated)", "activation": "-10%"}
{"smiles": "CC[C@H]1CN(c2nc(N)c(C(N)=O)nc2Cl)CCN1C1CCN(Cc2ccc(Cl)cc2)CC1", "activation": "3.34%"}
{"smiles": "Cc1ccc(C(=O)C(C)CN2CCCCC2)cc1", "note": "(configuration not stated)", "activation": "-2.39%"}
{"smiles": "COc1cnc(-n2cnc(C)n2)c2[nH]cc(C(=O)C(=O)N3CCN(C(=O)c4ccccc4)CC3)c12", "activation": "3.34%"}
{"smiles": "O=C(Nc1ccc(-n2nc(C(F)(F)F)cc2C(F)(F)F)cc1)c1ccncc1F", "activation": "-5.25%"}
{"smiles": "CCCCNc1ccc(-c2ccc(CN3CCOCC3)cn2)c(NC2CCC(O)CC2)c1", "note": "(configuration not stated)", "activation": "1.91%"}
{"smiles": "Cc1cc(C)c(S(=O)(=O)n2cc(C)cc2C)c(C)c1", "activation": "5.73%"}
{"smiles": "COc1ccc(C(=O)N(CCC(C)C)Cc2nc(C)c(C)n2Cc2ccccc2C)c(OC)c1", "activation": "11.5%"}
{"smiles": "CN1CC2CN(c3ccc4oc5ccccc5c(=O)c4c3)CC2C1", "note": "(configuration not stated)", "activation": "0.955%"}
{"smiles": "O=C(Nc1cc(-c2ccccc2)nn1-c1ccccc1)c1ccc([N+](=O)[O-])cc1", "activation": "-11%"}
{"smiles": "COc1ccc(Cl)cc1[C@@]1(F)C(=O)Nc2cc(C(F)(F)F)ccc21", "activation": "24.8%"}
{"smiles": "CC(=O)O[C@]1(C(C)=O)CC[C@H]2[C@@H]3CCC4=CC(=O)CCC4=C3[C@@H](c3ccc(N(C)C)cc3)C[C@@]21C", "activation": "-13.8%"}
{"smiles": "O=C(CNC(=O)c1cccc(C(F)(F)F)c1)N[C@@H]1CCN(Cc2ccc(Cl)cc2)C1", "activation": "-2.86%"}
{"smiles": "CCOC(=O)N1CCC(NCCNC(=O)c2ccccc2C)CC1", "activation": "6.68%"}
{"smiles": "FC(F)(F)c1nnc2c(Sc3ccccc3)nc3ccc(Cl)cc3n12", "activation": "29.1%"}
{"smiles": "O=C(N[C@H](Cc1cscn1)C(=O)N[C@@H](CC1CCCCC1)[C@@H](O)[C@@H](O)C1CC1)c1nc2ccccc2[nH]1", "activation": "5.25%"}
{"smiles": "CN1CCOC(c2ccccc2)c2ccccc2C1", "note": "(configuration not stated)", "activation": "0.837% and 6.21%"}
{"smiles": "Cc1ccc2nc(N)[nH]c(=O)c2c1Sc1ccncc1", "activation": "-10% and -17.7%"}
{"smiles": "COc1c(C)cnc(Cn2cc(C#CCC(C)(C)O)c3c(Cl)nc(N)nc32)c1C", "activation": "-10%"}
{"smiles": "CCCN1CCC[C@@H](c2cccc(S(C)(=O)=O)c2)C1", "activation": "-7.64%"}
{"smiles": "O=C(NCCCn1ccnc1)c1cc(-c2ccco2)on1", "activation": "-9.07%"}
{"smiles": "Cc1nc(C)c(-c2ccc(C3CCC(CC(=O)O)CC3)cc2)nc1C(N)=O", "note": "(configuration not stated)", "activation": "-13.4%"}
{"smiles": "Cc1cc(OCCN2CCOCC2)nn1-c1ccc2ccccc2c1", "activation": "4.3%"}
{"smiles": "CCCCOc1cc(C(=O)OCCN(CC)CC)ccc1N", "activation": "-2.82% and 0%"}
{"smiles": "O=c1cc(OCc2ccc(F)cc2)ccn1-c1ccc(OCCN2CCCC2)cc1", "activation": "-0.955%"}
{"smiles": "COc1ccc(N2CCN(CCCNC(=O)Cn3c(=O)c4cccn4c4c(C)ccnc43)CC2)cc1", "activation": "0.477%"}
{"smiles": "Cc1cc(C(=O)Cn2cc(C#N)ccc2=O)c(C)n1Cc1ccccc1", "activation": "6.21%"}
{"smiles": "CCn1c(=O)n([C@H]2CCCN(c3nccc(-c4cc5ccccc5o4)n3)C2)c2ccccc21", "activation": "-7.16%"}
{"smiles": "OC1CCC(Nc2nc(-c3ccccc3)nc3[nH]ccc23)CC1", "note": "(configuration not stated)", "activation": "-8.11%"}
{"smiles": "CN(C1CCc2c(c3ccccc3n2CC(=O)O)C1)S(=O)(=O)c1ccc(F)cc1", "note": "(configuration not stated)", "activation": "-3.55% and 0% and -0.955%"}
{"smiles": "CC(C)(C#N)c1ccc(N2C(=O)OCc3cnc4ccc(-c5cnc6ccccc6c5)cc4c32)cc1", "activation": "-3.82%"}
{"smiles": "CCn1c2ccccc2c2cc(CNC)ccc21", "activation": "12.4%"}
{"smiles": "O=C(O)Cn1nnc(-c2ccc(CN(CCCCOc3ccc(CN4CCCC4)cc3)CCc3ccccc3)cc2)n1", "activation": "7.16%"}
{"smiles": "Cn1c(SCC(=O)N2CCC[C@H]2C(=O)Nc2ccccc2-c2ccccc2)nc2ccccc21", "activation": "4.77%"}
{"smiles": "O=C(Nc1cccnn1)N1CCN(c2nccc(-c3ccc(F)c(F)c3)n2)CC1", "activation": "0.477%"}
{"smiles": "CN(C)CCCOc1nn(Cc2ccccc2)c2ccccc12", "activation": "8.47% and -14.3%"}
